# Measurements from PubChem BioAssay.
# “And” between values parts separate entries of the source, which are not always exact repeats. Identical values can stand only once. For some of these results: Entries with a potency or affinity are not part of this list. Where a structure was tested more than once in an assay, its records may differ in their call. The source made the active and inactive calls. Unless noted, no rule for the calls is given here.
# How the values were obtained:
# [1] = antimalarial activity against Dd2 strain (AID 2302;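 active = growth inhibition above 50% at the single 2 µM test dose, taken to imply half-maximal potency below 2 µM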;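 also: 0% = DMSO untreated growth and 100% = chloroquine plus artemisinin killed control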); details: P. falciparum Dd2 in RBCs, LDH growth readout, 72 h; at 2 µM; stronger effect = higher value
# [2] = human hepatoma cell viability loss – ATP luminescence, cytotoxicity control for P. falciparum antimalarial project, primary screen (AID 2303;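 active = inhibition above 50%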;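 also: 0% = DMSO wells and 100% = digitonin-killed cells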); details: HepG2 viability, 24-48 h, at 10 µM, stronger effect = higher value
# [3] = target: L-lactate dehydrogenase (Plasmodium falciparum (isolate CDC / Honduras)) (UniProt Q27743); test: PfLDH activity inhibition – cell lysate, 3D7 strain, counter-screen for P. falciparum growth inhibition project (AID 2304);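 also: 0% = vehicle and 100% = reference inhibitor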; details: P. falciparum 3D7 crude extract, LDH APAD/NBT absorbance; at 2 µM; stronger effect = higher value
# [4] = inhibition of 3D7 malaria parasite growth – strain 3D7 (AID 2306);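 also: 0% = DMSO wells and 100% = chloroquine plus artemisinin control wells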; details: P. falciparum 3D7 erythrocytic growth, LDH absorbance, 72 h; at 2 µM; stronger effect = higher value
# [5] = target: Calcium-dependent protein kinase 1 (Plasmodium falciparum (isolate 3D7)) (UniProt P62344); test: PfCDPK1 kinase inhibitors, biochemical, TCAMS library (AID 1159585; cut-off not given, nearly all actives have IC50 up to about 0.98 µM;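 also: inhibitors leave more ATP so luminescence rises with inhibition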); details: recombinant PfCDPK1, Kinase-Glo ATP depletion luminescence
# [6] = target: Plasmodium falciparum protein kinase 6 (PK6, PF3D7_1337100) (UniProt Q8IDW1); test: PfPK6 kinase inhibitors, biochemical, TCAMS library (AID 1159586); details: recombinant PfPK6, Kinase-Glo ATP depletion luminescence
# [7] = target: Protein kinase 7 (PK7), Plasmodium falciparum 3D7 (PF3D7_0213400) (UniProt Q7YTF7); test: inhibition of Plasmodium PK7 catalytic activity – biochemical, TCAMS antimalarial set, Kinase-Glo luminescence (AID 1159587); details: recombinant PfPK7, Kinase-Glo ATP depletion luminescence
# [8] = target: Calcium-dependent protein kinase 4 (Plasmodium falciparum (isolate 3D7)) (UniProt Q8IBS5); test: PfCDPK4 kinase inhibitors, biochemical, TCAMS library (AID 1159588; cut-off not given, nearly all actives have IC50 up to about 0.91 µM); details: recombinant PfCDPK4, Kinase-Glo ATP depletion luminescence
# Chain of Calcium-dependent protein kinase 4 (Plasmodium falciparum (isolate 3D7)) (Q8IBS5 whole entry, looked up): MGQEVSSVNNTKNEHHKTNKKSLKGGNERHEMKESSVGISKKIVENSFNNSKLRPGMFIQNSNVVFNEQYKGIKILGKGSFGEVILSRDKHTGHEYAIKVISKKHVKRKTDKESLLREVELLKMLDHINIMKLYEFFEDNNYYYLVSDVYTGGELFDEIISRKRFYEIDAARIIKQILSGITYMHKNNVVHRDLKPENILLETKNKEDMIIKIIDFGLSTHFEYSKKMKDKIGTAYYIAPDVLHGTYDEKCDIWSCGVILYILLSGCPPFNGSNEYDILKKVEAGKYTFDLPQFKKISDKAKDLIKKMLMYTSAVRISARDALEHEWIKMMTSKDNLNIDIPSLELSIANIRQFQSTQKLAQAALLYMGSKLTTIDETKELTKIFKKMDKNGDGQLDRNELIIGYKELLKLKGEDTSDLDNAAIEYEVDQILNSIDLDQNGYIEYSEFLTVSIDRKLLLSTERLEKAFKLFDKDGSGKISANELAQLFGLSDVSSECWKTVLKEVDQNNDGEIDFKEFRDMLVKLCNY
# Chain of Calcium-dependent protein kinase 1 (Plasmodium falciparum (isolate 3D7)) (P62344 whole entry, looked up): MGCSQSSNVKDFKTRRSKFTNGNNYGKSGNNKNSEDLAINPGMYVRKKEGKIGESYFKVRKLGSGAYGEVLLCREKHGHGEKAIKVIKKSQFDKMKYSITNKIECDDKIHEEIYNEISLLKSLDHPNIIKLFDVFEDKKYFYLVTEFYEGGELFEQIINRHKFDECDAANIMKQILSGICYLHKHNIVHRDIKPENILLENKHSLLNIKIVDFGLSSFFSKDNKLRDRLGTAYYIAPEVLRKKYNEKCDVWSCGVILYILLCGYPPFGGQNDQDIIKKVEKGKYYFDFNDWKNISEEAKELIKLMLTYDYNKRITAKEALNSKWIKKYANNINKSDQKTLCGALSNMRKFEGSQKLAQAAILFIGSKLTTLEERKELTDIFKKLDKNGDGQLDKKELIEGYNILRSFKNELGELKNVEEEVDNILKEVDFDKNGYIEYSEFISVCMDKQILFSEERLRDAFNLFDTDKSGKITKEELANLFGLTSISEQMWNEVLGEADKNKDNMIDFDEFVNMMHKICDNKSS
# Chain of Protein kinase 7 (PK7), Plasmodium falciparum 3D7 (PF3D7_0213400) (Q7YTF7 1-343): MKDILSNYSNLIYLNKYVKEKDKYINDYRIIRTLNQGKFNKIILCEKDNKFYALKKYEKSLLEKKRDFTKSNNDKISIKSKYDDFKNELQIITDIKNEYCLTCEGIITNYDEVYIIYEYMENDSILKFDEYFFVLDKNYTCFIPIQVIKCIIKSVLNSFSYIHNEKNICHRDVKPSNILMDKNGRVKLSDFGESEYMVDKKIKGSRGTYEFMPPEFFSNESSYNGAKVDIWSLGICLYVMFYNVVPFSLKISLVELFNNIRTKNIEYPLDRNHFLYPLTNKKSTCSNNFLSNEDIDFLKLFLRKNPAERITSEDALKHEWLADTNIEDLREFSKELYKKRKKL
# Chain of L-lactate dehydrogenase (Plasmodium falciparum (isolate CDC / Honduras)) (Q27743 whole entry, looked up): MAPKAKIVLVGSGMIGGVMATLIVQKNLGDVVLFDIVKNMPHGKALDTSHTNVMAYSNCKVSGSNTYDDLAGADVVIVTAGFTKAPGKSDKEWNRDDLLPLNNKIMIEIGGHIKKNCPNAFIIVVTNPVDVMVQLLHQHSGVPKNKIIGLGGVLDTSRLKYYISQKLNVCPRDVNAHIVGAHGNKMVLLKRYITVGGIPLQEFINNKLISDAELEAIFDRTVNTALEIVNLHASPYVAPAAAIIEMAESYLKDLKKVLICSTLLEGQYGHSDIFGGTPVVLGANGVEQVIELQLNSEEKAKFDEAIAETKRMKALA
# Chain of Plasmodium falciparum protein kinase 6 (PK6, PF3D7_1337100) (Q8IDW1 1-305): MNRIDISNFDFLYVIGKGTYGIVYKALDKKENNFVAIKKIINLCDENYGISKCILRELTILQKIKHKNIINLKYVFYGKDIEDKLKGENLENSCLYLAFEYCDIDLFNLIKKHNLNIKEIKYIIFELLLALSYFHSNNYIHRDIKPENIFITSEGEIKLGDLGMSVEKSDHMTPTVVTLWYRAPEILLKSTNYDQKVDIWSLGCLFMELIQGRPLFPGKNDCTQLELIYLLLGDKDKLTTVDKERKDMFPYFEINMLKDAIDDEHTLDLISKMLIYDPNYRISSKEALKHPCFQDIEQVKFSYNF
Structure (SMILES),growth inhibition [1],inhibition [2],inhibition [3],growth inhibition [4],outcome [5],outcome [6],outcome [7],outcome [8]
COC(=O)c1ccc(CC(C)NCC(O)c2cccc(C(F)(F)F)c2)cc1C (centres undefined),74% (active),6% (inactive),2% (inactive),93% (active),inactive,inactive,inactive,inactive
O=C(NC1CCN(CC2(c3ccc(Cl)cc3)CCC2)CC1)c1ccn[nH]1,43% (inactive),-7% (inactive),-3% (inactive),96% (active),inactive,inactive,inactive,inactive
O=C(Nc1ccccc1OC(F)(F)F)NC1CCC(CN2CCC(c3c[nH]c4ccccc34)CC2)CC1 (centres undefined),60% (active) and 70% (active),33% (inactive) and 35% (inactive),6% (inactive) and 8% (inactive),101% (active) and 99% (active),inactive,inactive,inactive,inactive
c1ccc2c(NCCCCCCNc3c4ccccc4nc4ccccc34)c3ccccc3nc2c1,80% (active),60% (active),3% (inactive),99% (active),inactive,inactive,inactive,inactive
CC(Cc1ccc(OCCOc2ccccc2)cc1)NCC(O)c1cccc(Cl)c1 (centres undefined),99% (active),12% (inactive),1% (inactive),99% (active),inactive,inactive,inactive,inactive
NC(=O)c1ccc2[nH]cc(C3CCN(CC4CCC(NC(=O)/C=C/c5ccc(Cl)c(Cl)c5)CC4)CC3)c2c1 (centres undefined),26% (inactive) and 32% (inactive),11% (inactive) and -1% (inactive),5% (inactive) and -8% (inactive),101% (active) and 100% (active),inactive,inactive,inactive,inactive
O=C(/C=C/c1cc(C(F)(F)F)ccc1F)NC1CCC(CN2CCC(c3c[nH]c4ccccc34)CC2)CC1 (centres undefined),66% (active),5% (inactive),-5% (inactive),101% (active),inactive,inactive,inactive,inactive
O=C(/C=C/c1cc(C(F)(F)F)ccc1F)N1CCC(CN2CCC(c3c[nH]c4ccccc34)CC2)CC1,14% (inactive),22% (inactive),-1% (inactive),96% (active),inactive,inactive,inactive,inactive
COC(=O)c1ccc(CC(C)NCC(O)c2cccc3ccccc23)cc1 (centres undefined),82% (active),3% (inactive),4% (inactive),96% (active),inactive,inactive,inactive,inactive
CCCCCSc1cc(O)c(C(CNC)C(C)C)cc1OC (centres undefined),99% (active),5% (inactive),-4% (inactive),100% (active),inactive,inactive,inactive,inactive
Cc1ccc(CC(C)NCC(O)c2cccc(Cl)c2)cc1 (centres undefined),64% (active),-4% (inactive),-1% (inactive),93% (active),inactive,inactive,inactive,inactive
CC[C@H]1CN2CC[C@H]1C[C@H]2[C@H](O)c1cc(N2CCCC(C(=O)N(CC)CC)C2)nc2ccc(OC)cc12 (some centres undefined),99% (active),-13% (inactive),-2% (inactive),101% (active),inactive,inactive,inactive,inactive
C/C=C1\CN2CC[C@H]1C[C@H]2[C@H](O)c1ccnc2ccc(OC)cc12,45% (inactive) and 61% (active),-12% (inactive) and -9% (inactive),4% (inactive) and -10% (inactive),102% (active) and 99% (active),inactive,inactive,inactive,inactive
CC[C@H]1CN2CC[C@H]1C[C@H]2[C@H](O)c1ccnc2ccc(OC)cc12,62% (active),-8% (inactive),-4% (inactive),100% (active),inactive,inactive,inactive,inactive
O=C1NCN(c2ccc(O)cc2)C12CCN(CCCC(c1ccc(F)cc1)c1ccc(F)cc1)CC2,34% (inactive),20% (inactive),2% (inactive),94% (active),inactive,inactive,inactive,inactive
CC[C@H]1CN2CC[C@H]1C[C@H]2[C@H](O)c1cc(-c2ccc(SC)cc2)nc2ccc(OC)cc12,99% (active),9% (inactive),-1% (inactive),98% (active),inactive,inactive,inactive,inactive
N=c1c2c(n(Cc3ccc(Cl)cc3Cl)c3c1CCC3)CCCC2,73% (active),-5% (inactive),3% (inactive),94% (active),inactive,inactive,inactive,inactive
Cc1ccc(C[C@@H](C)NC[C@H](O)c2cccc(C(F)(F)F)c2)cc1,79% (active) and 97% (active),10% (inactive) and 6% (inactive),-4% (inactive) and 1% (inactive),101% (active) and 99% (active),inactive,inactive,inactive,inactive
CC[C@H]1CN2CC[C@@H]1C[C@H]2[C@H](O)c1cc(-c2cc(Cl)cc(Cl)c2)nc2ccc(OC)cc12,97% (active),0% (inactive),-1% (inactive),99% (active),inactive,inactive,inactive,inactive

Structure (SMILES),growth inhibition [1],inhibition [2],inhibition [3],growth inhibition [4],outcome [5],outcome [6],outcome [7],outcome [8]
COc1ccc(CN(C2CC2)C(C)C(=O)c2[nH]c(C)c(C(C)=O)c2C)cc1 (centres undefined),64% (active),40% (inactive),-3% (inactive),98% (active),inactive,inactive,inactive,inactive
COc1ccc2[nH]cc(C3=CCN(C[C@H]4C[C@@H]4C(=O)c4ccccc4)CC3)c2n1,93% (active),22% (inactive),-8% (inactive),95% (active),inactive,inactive,inactive,inactive
CCOC(C(=O)OCC1CCCN(C)C1)(c1ccccc1)c1ccccc1 (centres undefined),3% (inactive),13% (inactive),0% (inactive),98% (active),inactive,inactive,inactive,inactive
Cc1cc(C2CCCCN2C)ccc1-c1ccc(C(=O)N2CCc3cc4c(cc32)C2(CCN(C)CC2)CO4)cc1 (centres undefined),94% (active),37% (inactive),1% (inactive),95% (active),inactive,inactive,inactive,inactive
O=C(/C=C/c1ccc(Cl)c(Cl)c1)N1CCC(CN2CCC(c3c[nH]c4cc5c(cc34)OCO5)CC2)CC1,75% (active),41% (inactive),-2% (inactive),102% (active),inactive,inactive,inactive,inactive
Oc1cc2c(cc1CN1CCN(Cc3ccccc3)CC1)CCC2,92% (active),1% (inactive),0% (inactive),98% (active),inactive,inactive,inactive,inactive
O=C(/C=C/c1ccc(Cl)c(Cl)c1)NCc1ccc(CN2CCC(c3c[nH]c4ccccc34)CC2)cc1,86% (active),59% (active),-2% (inactive),101% (active),inactive,inactive,inactive,inactive
CC(Cc1ccc(SCCSc2ccccc2)cc1)NCC(O)c1cccc(Cl)c1 (centres undefined),96% (active),4% (inactive),-7% (inactive),98% (active),inactive,inactive,inactive,inactive
CC(=O)Nc1ccc(CN2CCC(N(C)c3ccc(NC(=O)c4cccc(C)c4)cc3)CC2)cc1,50% (active),-7% (inactive),-4% (inactive),91% (active),inactive,inactive,inactive,inactive
O=C(/C=C/c1c(Cl)cccc1Cl)NC1CCC(CN2CCC(c3c[nH]c4ccccc34)CC2)CC1 (centres undefined),42% (inactive) and 21% (inactive),54% (active) and 39% (inactive),-4% (inactive) and 4% (inactive),93% (active) and 100% (active),inactive,inactive,inactive,inactive
CN(C)CCCn1cc(C(=O)OC2C[C@H]3CC[C@@H](C2)N3C)c2cc(-c3ccccc3)ccc21 (some centres undefined),96% (active),97% (active),0% (inactive),97% (active),inactive,inactive,inactive,inactive
CCCCCc1cc(O)c2c(c1)OC(C)(C)c1ccncc1-2,57% (active),-5% (inactive),-1% (inactive),99% (active),inactive,inactive,inactive,inactive
O=C(/C=C/c1ccc(Cl)c(Cl)c1)Nc1cccc(CN2CCC(c3c[nH]c4ccc(O)cc34)CC2)c1,90% (active),11% (inactive),0% (inactive),101% (active),inactive,inactive,inactive,inactive
CCOc1ccc2nccc([C@@H](O)[C@@H]3C[C@@H]4CCN3C[C@@H]4CC)c2c1,99% (active) and 51% (active),24% (inactive) and 1% (inactive),2% (inactive) and -2% (inactive),98% (active) and 99% (active),inactive,inactive,inactive,inactive
COc1ccc(OC)c(C=CC(=O)NC2CCC(CN3CCC(c4c[nH]c5ccccc45)CC3)CC2)c1 (centres undefined),62% (active),43% (inactive),-4% (inactive),98% (active),inactive,inactive,inactive,inactive
CC(Cc1ccc(NC(=O)CCNCc2ccccc2)cc1)NCCc1cccc(Cl)c1 (centres undefined),100% (active),101% (active),3% (inactive),101% (active),inactive,inactive,inactive,inactive
O=C(Nc1ccccc1Cl)NC1CCC(CN2CCC(c3c[nH]c4ccccc34)CC2)CC1 (centres undefined),31% (inactive) and 34% (inactive),32% (inactive) and 37% (inactive),0% (inactive) and -2% (inactive),98% (active) and 101% (active),inactive,inactive,inactive,inactive
CCCCc1ccc2[nH]cc(C3=CCN(C)CC3)c2c1Br,94% (active),37% (inactive),-5% (inactive),94% (active),inactive,inactive,inactive,inactive
O=C(C=Cc1ccc([N+](=O)[O-])cc1)NC1CCC(CN2CCC(c3c[nH]c4ccccc34)CC2)CC1 (centres undefined),61% (active) and 81% (active),30% (inactive) and 34% (inactive),-3% (inactive),102% (active) and 101% (active),inactive,inactive,inactive,inactive
